Source: PubChem BioAssay
Rows were chosen to be rich in hits. Some 6.1% of all compounds tested hit in one or more screens of this group.
D3 ag: agonists of human D3 dopamine receptor. P35462. 410,000 tested, 0.58% active. AID 652048. D3R DiscoveRx beta-arrestin cells, luminescence, 90 min. max activation, %; in the data active = max activation above about 30%; also: 0% is about no effect
Target sequence (P35462 whole entry, looked up): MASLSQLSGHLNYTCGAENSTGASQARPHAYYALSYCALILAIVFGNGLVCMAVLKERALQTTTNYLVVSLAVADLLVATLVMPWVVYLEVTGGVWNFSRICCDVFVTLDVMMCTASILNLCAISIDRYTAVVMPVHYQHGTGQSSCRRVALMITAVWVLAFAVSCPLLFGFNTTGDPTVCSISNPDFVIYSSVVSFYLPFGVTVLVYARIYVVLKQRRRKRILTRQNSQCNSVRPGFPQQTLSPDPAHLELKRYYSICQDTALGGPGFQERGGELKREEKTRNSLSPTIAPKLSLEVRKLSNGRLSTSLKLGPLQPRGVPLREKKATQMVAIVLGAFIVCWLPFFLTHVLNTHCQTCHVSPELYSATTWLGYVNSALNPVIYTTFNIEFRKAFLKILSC
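Agonist-mode cell screen: cells plated at 1500/well and incubated overnight at 37 °C, then exposed to library compounds for 90 min at 37 °C. Detection reagent was added for 30–60 min at room temperature, and luminescence was read.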
D3 antag: blocks the human D3 dopamine receptor | D3R cells, DiscoveRx beta-arrestin luminescence, antagonist mode; stronger effect = lower value | 360,000 tested, 2.5% active | P35462 | max response, negative = inhibition, %; in the data active = max response below about -50%; inconclusive = no clear call, values can overlap the other calls; also: % is scaled to controls: 0 for no effect and ±100 for the full control effect
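Cells plated overnight at 1500 cells/well, then exposed to library compounds with dopamine controls for 90 minutes at 37 degrees C. DiscoveRx reagent added for 30–60 minutes at room temperature; luminescence read, quantitative HTS format.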
D1 agonist: human D1 receptor agonism | HEK293 T-REx D1 cells, calcium flux, agonist mode | activation, % at 2 µM | 360,000 tested, 1% active | P21728; in the data active = activation above about 30%; also: 0% is about no effect
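Inducible HEK293 T-REx D1 cells, force-coupled to calcium signalling, were plated at 4000 cells/well with tetracycline and held overnight at 30 C. After no-wash calcium dye loading, compound-evoked calcium rise over 180 s flagged agonists.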
D1 antag: antagonists of human D1 dopamine receptor; P21728; HEK293 TREx D1 cells, calcium flux, dopamine EC80; stronger effect = lower value; activity change, negative = inhibition, % at 10 µM; 360,000 tested, 3.2% active; AID 504652; in the data active = activity change below about -30%; also: % is scaled to controls: 0 for no effect and ±100 for the full control effect
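Tetracycline-induced HEK293 T-REx cells with force-coupled D1 receptor were loaded with a no-wash calcium dye. Compound was added after a 10 s baseline and read kinetically for 180 s; EC80 dopamine was then added and calcium flux followed another 180 s.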
D1 PAM: potentiators of human D1 dopamine receptor; potentiation, % at 10 µM; HEK293 TREx D1 cells, calcium flux, dopamine EC20 potentiation; 360,000 tested, 0.036% active; AID 504651; P21728; in the data active = potentiation above about 30%; also: 0% is about no effect
* = called active by the depositor; ? = inconclusive; . = no result shown; ! = repeats disagree.

SMILES | D3 ag | D3 antag | D1 agonist | D1 antag | D1 PAM
CC(C)n1cc(/C=N/NC(=O)COc2cccc3cccnc23)c2ccccc21 | 34* | 16 | 1 | 5 | 6
Fc1ccc(CSc2ncnc3scc(-c4ccccc4)c23)cc1 | 3 | -11 | 35* | -13 | -7
NC[C@H]1O[C@H](O[C@H]2[C@H](O[C@@H]3O[C@H](CO)[C@@H](O)[C@H]3O)C(O)[C@H](N)C[C@@H]2N)[C@H](N)[C@@H](O)[C@@H]1O (stereo not given in full) | 2 | . | . | . | .
O=C(CCS(=O)(=O)c1ccccc1F)Nc1ccc(N2CCN(Cc3ccccc3)CC2)cc1 | 0 | 2 | 8 | -39* | -15
COCCCn1c(CCC(=O)O)ccc1-c1cccs1 | -4 | -55* | 2 | 3 | 3
CCN1CCN(C(=O)C2CCN(Cc3nc(-c4cccc(Cl)c4)oc3C)CC2)CC1 | -14 | -74* | 6 | -1 | -3
CCN(CC)CCNC(=O)c1cc2cc3ccc(OC)cc3nc2o1 | -6 | -11 | 1 | -35* | 9
O=C(NCc1ccc(F)c(F)c1)C1Cc2c(-c3ccc4c(c3)OCO4)ccnc2O1 (stereo not given) | -13 | ? | . | . | .
CC(C)(C)N1C(=O)c2ccc(C(=O)Nc3ccc(O)cc3)cc2C1=O | -3 | -18 | 0 | -1 | -7
Cc1ccc(NC(=O)CN2CCN(S(=O)(=O)c3cccs3)CC2)cc1S(=O)(=O)N(C)C | -15 | -19 | 5 | -36* | -10
CC[C@@H](C)[C@H](N)C(=O)O | -6 | . | . | . | .
CCC(CC)C(=O)OCc1cc(=O)n2nc(C3CC3)sc2n1 | 45* | . | 2 | -8 | 1
CCOc1ccc(-c2cn(-c3ccc(C)cc3)c(SCC(=O)Nc3ccc(C)cc3)n2)cc1 | 7 | . | 6 | 19 | 2
COc1ccc2c(c1)[C@H]1[C@H](CO2)[C@H](c2ccccc2)[C@]2(C)C(=O)N(Cc3ccc(C)cc3)CC(=O)N12 | 0 | -22 | . | . | .
CCc1cc(=O)[nH]c(SCc2ccc(C)cc2)n1 | -1 | 2 | 2 | 22 | -5
Cc1cc(Br)c(Oc2cc(NN3CCCCC3)c([N+](=O)[O-])cc2[N+](=O)[O-])c(Br)c1 | 10 | -12 | . | . | .
CCOc1ccc(S(=O)(=O)N2CCN(C(=O)c3cc4c(s3)CCCC4)CC2)cc1 | -2 | 5 | 2 | 1 | -3
COc1ccc(Cl)cc1-n1c(=S)sc2c(=O)[nH]c(SCC(=O)NCC3CCCO3)nc21 (stereo not given) | -27 | -58* | 4 | 16 | 2
Cc1ccc(NC(=O)C2C3CCC(O3)C2C(=O)O)c(Br)c1 (stereo not given) | 2 | 20 | 2 | 9 | 0
COC(=O)c1ccc(/C=C/c2ccc3cccc(OC(C)=O)c3n2)cc1 | -16 | -64* | 5 | 5 | 0
COC(=O)c1sc(S(=O)(=O)N2CCN(c3ccc(OC)cc3)CC2)c(C(=O)OC)c1C | 8 | -19 | 3 | -40*! | 0
Cc1ccc(C(=O)O/N=C/c2c(Cl)n(C)c3ccccc23)cc1 | -1 | 0 | 1 | -3 | 3
CCOC(=O)c1cc(-c2ccc(OC)cc2)nc2c1c(C)nn2CCC(N)=S | -11 | -15 | 1 | 18 | -8
CCOC(=O)[C@@H]1[C@H]2COc3cc(OC)ccc3[C@@H]2N2C(=O)N(c3ccc(Cl)cc3)C(=O)[C@]12C | 34* | -25 | . | . | .
C/C(=N\Nc1nnc(C)c(=O)[nH]1)C(=O)O | -42 | -52* | 2 | 2 | -3
SMILES | D3 ag | D3 antag | D1 agonist | D1 antag | D1 PAM
COc1ccc(N2CCN(C(=O)CN3C(=O)NC4(CCCc5ccccc54)C3=O)CC2)cc1 (stereo not given) | -10 | -74* | 3 | -3 | -1
Cc1ccccc1S(=O)(=O)N1CCN(S(=O)(=O)c2ccc3c(c2)OCCO3)CC1 | . | . | 4 | -12 | 3
Cc1ccc(-n2ncc3c(N4CCN(Cc5ccccc5)CC4)ncnc32)cc1C | 33* | . | -4 | 11 | -2
COc1ccc(CCNC(=O)c2cc(-c3cc(Cl)ccc3O)n[nH]2)cc1OC | 22 | 16 | 7 | -32* | -7
Cc1ccnc2c1ccc1ccccc12 | -1 | 0 | 0 | -18 | -6
CC(=O)Nc1ccc(S(=O)(=O)N(C)CC(=O)NC2=NCCS2)cc1 | -3 | -4 | 2 | -31* | -8
